From PubChem BioAssay AID1508622 (National Center for Advancing Translational Sciences (NCATS), 2021)
Activity calls are given as the source filed them. Calls follow the shape of the dose curve; as a rule, active = well fitted activation curve with a large enough effect; inconclusive = small, poorly fitted or top-dose-only effect; inactive = no such curve, though single readings can be large or run the other way.

assay: Confirmatory qHTS for Identification of Small Molecule Activators of Huntingtin-Antisense Promoter Activity; conditions: HEK293 HTT-AS promoter firefly luciferase reporter, 24 h; series mostly up to 57.5 µM; activity change, positive = activation: at the top concentration
Procedure, shortened: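 HEK293 luciferase reporter cells, 2,500/well, cultured 24 h, then exposed to compounds at up to 57.5 uM final for 24 h at 37C. Firefly luciferase luminescence read; normalized to vehicle (0%) and zero RLU (-100%).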

Activity change, positive = activation, inactive:
O=C(CCn1cnc2onc(-c3ccc(F)cc3)c2c1=O)Nc1ccc(F)c(Cl)c1 -93.5%
COc1cccc(CNC(=O)Cn2c(=O)oc3cc(S(=O)(=O)N4CCC(C)CC4)ccc32)c1 -21.7%
O=C(CCNS(=O)(=O)c1ccc2c(c1)CCN2C(=O)C1CC1)N1CCN(c2ccc(F)cc2)CC1 -24.2%
CCCSCCCNC(=O)c1cc2n(n1)CCCN(Cc1ccc(C)cc1)C2=O -52.8%
CCc1ccc(NC(=O)c2ccc(F)c(S(=O)(=O)NCc3ccc(Cl)c(Cl)c3)c2)cc1 -17.2%
O=S(=O)(NCCc1csc2nc(-c3ccccc3)nn12)c1ccc(Oc2ccccc2)cc1 -94.1%
Cc1ccc(S(=O)(=O)N(CC(=O)NCCc2ccc(Cl)cc2)c2ccccc2C)cc1 -36.2%
COc1ccccc1C1C=C(c2ccc(F)cc2)Nc2nc(-c3ccc(Cl)cc3)nn21 (centres undefined) -20.2%
CCCCN(C)C(=O)C1CCC(CNS(=O)(=O)c2ccc(Cl)cc2)CC1 (centres undefined) -34.2%
COc1ccc(C(=O)NCCSc2c(C)[nH]c3ccccc23)cc1 -24%
CCCS(=O)(=O)NCCc1sc2nc(-c3ccc(Cl)cc3)nn2c1C -86.1%
CCOCc1cc(CN2CCN(c3ccccc3OC)CC2)c(O)c2ncccc12 -34.5%
O=C(Nc1ccc(S(=O)(=O)N(Cc2ccccc2)c2ccccc2)cc1)c1ccc(F)cc1 -73.5%
COc1cccc(C(=O)N2c3cc(C)ccc3C(C)(c3ccccc3)CC2(C)C)c1 (centres undefined) -75.5%
Cc1noc2ncnc(NCc3cccc(Cl)c3)c12 -40%
O=S(=O)(NCc1ccc(F)cc1)c1ccc(N2CCCCS2(=O)=O)cc1 -83.7%
O=C(Cn1c(=O)oc2cc(S(=O)(=O)N3CCCCCC3)ccc21)Nc1cccc(C(F)(F)F)c1 -27.5%
Cc1ccc(-n2ccnc(NCCc3ccc(S(N)(=O)=O)cc3)c2=O)c(C)c1 -32.3%
COc1ccc(-c2noc(C(C)NC(=O)c3ccco3)n2)cc1 (centres undefined) -28.4%
CCOc1ccc(OC(=O)c2c(-c3ccccc3Cl)noc2C)cc1 -27%
O=C(NCc1cccnc1)C(=O)NCC(c1cccnc1)N1CCN(c2ccccc2F)CC1 (centres undefined) -8.55%
Cc1cc(Nc2cccc(C(F)(F)F)c2)nc2ccc(NC(=O)c3cccnc3)cc12 -71.9%
Cc1ccc2onc(CC(=O)Nc3cccc(C(F)(F)F)c3)c2c1 -21.6%
Cc1ccc(Cl)cc1-n1ncc2c(N3CCC(C)CC3)ncnc21 -31.2%
CCOc1ccc(C(=O)Nc2ccc(S(=O)(=O)N3CCCCC3c3cccnc3)cc2)cc1 (centres undefined) -70.1%
CCOc1ccc(CCNc2ncnc3onc(C)c23)cc1OCC -93.1%
CCSc1ncc(Cl)c(C(=O)Nc2ccc(S(=O)(=O)N3CCC(C)CC3)cc2)n1 -34.4%
Cc1ccccc1NC(=O)c1c(NC(=O)C(F)(F)F)sc2c1CCCCC2 -91.3%
CC1=C(C(=O)Nc2ccc(Cl)cc2)C(c2ccccc2C)n2ncc(C(=O)Nc3ccc(C)cc3)c2N1 (centres undefined) -22.7%
CCCCN1C(C(=O)c2ccccc2)=C(OC(C)=O)c2ccccc2S1(=O)=O -45.9%
CC1=C(C(=O)OCc2ccc(C)cc2)C(c2ccccc2Cl)CC(=O)N1 (centres undefined) -40%
CCN1C(=O)c2ccccc2Sc2ccc(NC(=O)Nc3ccc(Br)c(C)c3)cc21 -81.9%
CCc1ccc(CNC(=O)c2ccc3nc(SCc4ccc(F)cc4)n(C)c3c2)cc1 -30.6%
C1=CCOCc2cc(ccc2OCCN2CCCC2)Nc2nccc(n2)-c2cccc(c2)OCC1 -41.6%
COc1ccc(-n2c(-c3ccco3)nc3c(cnn3-c3ccc(Cl)cc3)c2=O)cc1 -50%
COc1ccc(C(=O)NCC(c2cccnc2)N2CCN(c3ccc(F)cc3)CC2)cc1 (centres undefined) -41.1%
CC1CCCCN1S(=O)(=O)c1ccc2c(c1)oc(=O)n2CC(=O)Nc1ccc(Cl)cc1 (centres undefined) -38.9%
O=C(COCc1cc(-c2cccs2)on1)N1CCN(c2cccc(Cl)c2)CC1 -13.4%
CC1CCN(C(=O)CSc2nnc(NC(=O)Nc3ccccc3)s2)CC1 -27%
